Results with a measured potency or affinity are listed apart.
Tests used:
[1] = system: Klebsiella pneumoniae; conditions: Concentration 32 ug.mL-1; ASSAY_TEST Inhibition of Bacterial Growth; detection method Absorption (OD600); MEDIA CAMHB; plate type 384well; NBS; CORNING #3640; time 18 hr
[2] = system: Candida albicans; conditions: 32 ug/mL
[3] = system: Cryptococcus neoformans; conditions: Concentration 32 ug.mL-1; ASSAY_TEST Inhibition of Fungal Growth; detection method Resazurin; Absorption (OD600-OD570); plate type 384well; NBS; CORNING #3640

Row | SMILES | Inhibition [1] [%] | Inhibition [2] [%] | Inhibition [3] [%]
1 | COc1ccc2cc(C=O)c(Cl)nc2c1 | 1.14 | 6.08 | 26.83
2 | CCOc1nc(N)c(C#N)cc1C#N.Cl | -1.63 | 2.86 | -26.15
3 | Cc1ccc(CNNC(N)=O)cc1.Cl | 11.02 | -0.27 | -5.64
4 | N#CC1=C(N)Oc2ccc3ccccc3c2C1 | -0.19 | 0.68 | -44.07
5 | N#Cc1c(N)nc(NCCCC2CCN(Cc3ccccc3)CC2)c(C#N)c1-c1ccccc1 | 32.61 | 1.5 | -34.35
6 | CCOC(=O)c1cc2c(N)c3c(nc2nc1C)CCCC3 | -0.45 | 0.86 | -82.76
7 | CN1C/C(=C\Cl)n2c1c(C#N)cc(C#N)c2=O | 5.49 | 1.11 | -52.5
8 | CN(Cc1cn(Cc2ccccc2)nn1)Cc1cc2cc(OCCCC3CCN(Cc4ccccc4)CC3)ccc2n1C | 4.39 | 2.75 | -73.92
9 | CCOC(=O)C1=C(C)Oc2nc3c(c(N)c2C1c1ccccc1OC)CCC3 (centres undefined) | 16.69 | -0.7 | -2.56
10 | O=C(NN=Cc1c[nH]c2ccccc12)c1cccc2ccccc12 | 12.1 | 1.76 | -3.56
11 | N#Cc1cc(Br)cc(Br)c1N | -0.57 | 4.77 | -9.46
12 | Br.C#CCNCC | 7.82 | 3.14 | -9.78
13 | COc1cccc(C2C(C#N)=C(N)Oc3c2ccc2ccccc32)c1 (centres undefined) | 8.5 | 3.73 | -38.21
14 | O=C(N[C@H]1CC[C@H](O)CC1)c1ccccc1 | 10.98 | 2.54 | -38.05
15 | O=C(O)n1ccc2ccccc21 | 4.22 | 4.1 | -3.58
16 | CSC1=NC2(CC2c2ccccc2)C(=O)N1C (centres undefined) | -3.2 | 0.11 | -5.95
17 | NNC(=O)c1c[nH]c2ccc(OCc3ccccc3)cc12 | 3.4 | 1.23 | 0.02
18 | Cc1nc2c3c(C)nn(-c4ccccc4)c3ncn2n1 | 13.92 | -0.04 | -2.13
19 | N#Cc1c(N)nc(N2CCCCC2)c(C#N)c1-c1ccccc1 | 2.6 | 1.97 | -31.47

Row | SMILES | Inhibition [1] [%] | Inhibition [2] [%] | Inhibition [3] [%]
20 | N#Cc1c(-c2ccccc2)c2c(ccc3ccccc32)oc1=O | 13.16 | 0.36 | -9.44
21 | NC(=O)c1cc2cc(OCc3ccccc3)ccc2[nH]1 | 5.14 | 6.4 | -61.34
22 | C#CCN(C)Cc1cc2cc(OCCCC3CCN(Cc4ccc(C#N)cc4)CC3)ccc2n1C | 2.67 | 4.18 | -50.05
23 | CCOC(=O)c1cc2cc(OC)ccc2n1C | -11.12 | 0.11 | -3.08
24 | N#CC1=C(Cl)Oc2c(ccc3ccccc23)C1c1ccc([N+](=O)[O-])cc1 (centres undefined) | 16.96 | 10.5 | -69.24
25 | O=Cc1c[nH]c2ccccc12 [3-FORMYLINDOLE] | 22.42 | 1.76 | -4.21
26 | N#Cc1c(-c2ccccc2)c2ccc3ccccc3c2oc1=O | 8.94 | 3.25 | -60.47
27 | CCOC(=O)C1=C(C)OC(N)=C(C#N)C1c1ccc(OC)c(OC)c1 (centres undefined) | 9.11 | 3.32 | -51.05
28 | N#CC1=C(N)Oc2c(ccc3ccccc23)C1c1c(Cl)cccc1Cl (centres undefined) | 5.34 | -0.77 | -4.89
29 | COC(=O)C(=Cc1ccccc1)NC(=O)c1ccccc1 | 12.18 | 0.5 | -5.65
30 | C#CCN(C)c1nc(Sc2ccccc2)c(C#N)c(-c2ccccc2)c1C#N | 17.28 | 1.53 | -1.7
31 | N#C/C(=C\c1ccccc1Cl)C(=O)c1ccccc1 | 13.98 | 10.6 | -6.26
32 | C#CCNc1nc(NC2CCN(Cc3ccccc3)CC2)c(C#N)cc1C#N.Cl | -9.27 | 1.54 | -92.81
33 | Nc1c2c(nc3c1C(c1ccc(O)cc1)c1c(ccc4ccccc14)O3)CCCC2 (centres undefined) | 8.92 | 2.15 | -0.6
34 | CCOC(=O)C1=C(C)NC(N)=C(C#N)C1c1ccc([N+](=O)[O-])cc1 (centres undefined) | 14.21 | 2.04 | -47.11
35 | O=C(NNC(Cc1ccccc1)Cc1ccccc1)c1cc2ccccc2[nH]1 | 6.36 | -2.25 | -1.71
36 | COc1ccc(C2C(C#N)=C(N)Oc3c2ccc2ccccc32)c(OC)c1 (centres undefined) | 2.23 | 0.21 | -2.04
37 | CCOC(=O)C1=C(C)OC(N)=C(C#N)C1c1ccc(F)cc1 (centres undefined) | 13.44 | 1.48 | -57.32
38 | C#CCNc1[nH]c2ccc(O)cc2c1C#N | 14.34 | 1.86 | -54.9

From ChEMBL document CHEMBL4513135, “CO-ADD screening of IQOG CSIS (Spain) compounds”
